# According to PubChem BioAssay AID488851 (National Center for Advancing Translational Sciences (NCATS), 2010):
# Results filed as inconclusive are left out. Calls of active or inactive are those of the source. Calls come from the whole dose curve; as a rule, active = well fitted activation curve with a large enough effect; inconclusive = small, poorly fitted or top-dose-only effect; inactive = flat fitted curve, though single readings scatter.
# Target: Lysosomal acid glucosylceramidase (Homo sapiens) (UniProt P04062)
# Sequence (P04062 whole entry, looked up): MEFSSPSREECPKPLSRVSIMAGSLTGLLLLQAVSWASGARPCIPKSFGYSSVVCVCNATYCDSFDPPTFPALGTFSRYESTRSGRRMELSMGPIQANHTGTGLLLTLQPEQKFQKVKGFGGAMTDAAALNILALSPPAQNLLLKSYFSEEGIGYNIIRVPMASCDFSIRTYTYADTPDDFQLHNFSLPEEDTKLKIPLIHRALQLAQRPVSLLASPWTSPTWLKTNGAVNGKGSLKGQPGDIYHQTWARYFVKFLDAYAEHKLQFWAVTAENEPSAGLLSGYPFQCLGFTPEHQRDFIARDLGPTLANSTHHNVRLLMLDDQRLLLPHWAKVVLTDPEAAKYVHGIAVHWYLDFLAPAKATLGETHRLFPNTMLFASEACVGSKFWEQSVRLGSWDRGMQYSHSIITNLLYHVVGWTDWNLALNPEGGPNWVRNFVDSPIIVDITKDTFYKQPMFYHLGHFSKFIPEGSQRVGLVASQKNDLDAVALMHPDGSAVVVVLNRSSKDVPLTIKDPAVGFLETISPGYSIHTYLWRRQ
# Test: qHTS Assay for Inhibitors and Activators of N370S glucocerebrosidase as a Potential Chaperone Treatment of Gaucher Disease: Purified Non-mutant Confirmation for Probe SAR
# Conditions: purified GC, 4MU-beta-glucoside fluorescence, 40 min; series mostly up to 57.5 µM
# Excerpt: NIH Chemical Genomics Center [NCGC] NIH Molecular Libraries Probe Production Centers Network [MLPCN] MLPCN Grant: MH086442-01 Assay Submitter (PI): Wei Zheng Glucocerebrosidase (GC) catalyzes the hydrolysis of beta-glucocerebroside to glucose and ceramide in lysosomes. Mutations in the glucocerebrosidase gene result in Gaucher disease, an autosomal recessive lysosomal storage disorder. Many of the mutations encountered in patients with Gaucher disease are missense alterations that may cause misfolding, decreased stability and/or mistrafficking of this lysosomal protein. […] These inhibitors include iminosugar analogs and three non-iminosugar inhibitors identified from a previous HTS of 62,000 compounds with the wild type recombinant enzyme. However, the enhancement of enzyme activity by the chaperone action of an enzyme inhibitor must be balanced against the direct inhibition of the enzyme. An enzyme activator could also function as a chaperone by binding to the enzyme and helping to correct its misfolding and mistrafficking. While activators for GC have not yet been identified, they may have better therapeutic potential than inhibitors. Therefore the discovery and development of chemical activators may provide a new strategy for the chaperone therapy. We have optimized a new assay using N370S mutant GC derived from the spleen of a Gaucher patient. […] In addition, the MLPCN compound library has expanded, which increases the chance of finding new and better probes. This assay characterizes compound activity using purified wildtype enzyme instead of mutant enzyme from tissue homogenate. Compound activity differences may be due to the absence of endogenous cofactors found in tissue homogenate as well as inherent differences in enzyme stability and catalytic activity between the N370S and wildtype forms of the protein.
# NCGC Assay Protocol Summary: This is a fluorogenic enzyme assay with 4-methylumbelliferyl-beta-D-glucopyranoside as the substrate and purified wildtype glucocerebrosidase as the enzyme preparation. Upon the hydrolysis of this fluorogenic substrate, the resulting product, […] which can be detected by a standard fluorescence plate reader. Data were normalized to the controls for basal activity (without enzyme) and 100% activity (with enzyme). The AC50 values were determined from concentration-response data modeled with the standard Hill equation. Assay buffer: 50 mM citric acid (titrated with potassium phosphate to pH 5.0), 100 mM potassium chloride, 10 mM sodium chloride, 1 mM magnesium chloride, 0.01% Tween-20. 1536-well assay protocol: (1) Add 2 ul/well of glucocerebrosidase enzyme solution (5 nM final) (2) Add 23 nL compounds in DMSO solution. The final titration was 0.5 nM to 58 uM. (3) Add 2 ul of substrate (1 mM final) (4) Incubate at 37C for 40 min. (5) Add 2 ul stop solution (1M NaOH and 1M Glycine mixture, pH 10) (6) Detect the assay plate in a ViewLux plate reader (PerkinElmer) with Ex=365 nm and Em=440nm. Keywords: Glucocerebrosidase, beta-glucosidase, Gaucher Disease, pharmacological chaperone, chaperone therapy, high throughput screening, glucocerebrosidase inhibitor, MLSMR, MLSCN, NIH Roadmap, qHTS and NCGC
row,SMILES,Potency
1,Cc1cc(C)n2ncc(C(=O)Nc3cccc(C#N)c3)c2n1,inactive
2,Cc1cc(C)n2ncc(C(=O)NC3CCCCC3)c2n1,11.6 µM (active)
3,COc1ccc(NC(=O)c2cnn3c(C)cc(C)nc23)cc1OC,inactive
4,Cc1cc(C)n2ncc(C(=O)Nc3ccc(C)c(C)c3)c2n1,5.8 µM (active)
5,CNC(=O)c1cnn2c(C)cc(C)nc12,inactive
6,Cc1cc(C)n2ncc(C(=O)NCc3ccccc3)c2n1,32.6 µM (active)
7,Cc1cc(C)n2ncc(C(=O)Nc3ccccc3C)c2n1,13 µM (active)
8,Cc1cc(C)n2ncc(C(=O)NCc3ccco3)c2n1,23.1 µM (active)
9,Cc1cc(C)n2ncc(C(=O)Nc3ccc4c(c3)OCO4)c2n1,10.3 µM (active)
10,CC(=O)c1ccc(NC(=O)c2cnn3c(C)cc(C)nc23)cc1,inactive
11,Cc1cc(C)n2ncc(C(=O)NC3CCC(C(C)(C)C)CC3)c2n1 (stereo unspecified),13 µM (active)
12,Cc1cc(C)n2ncc(C(=O)NC(C)C)c2n1,41.1 µM (active)
13,COc1ccc(NC(=O)c2cnn3c(C)cc(C)nc23)cc1,16.3 µM (active)
14,CC(=O)c1cccc(NC(=O)c2cnn3c(C)cc(C)nc23)c1,32.6 µM (active)
15,CCc1ccc(NC(=O)c2cnn3c(C)cc(C)nc23)cc1,11.6 µM (active)
16,O=C(Nc1ccccc1Sc1ccccc1)c1cnn2c1NC(=C1CC1)C=C2C(F)F,32.6 µM (active)

row,SMILES,Potency
1,Cc1cccc(NC(=O)c2cnn3c(C)cc(C)nc23)c1,16.3 µM (active)
2,Cc1cc(C)n2ncc(C(=O)N3CCCC3)c2n1,inactive
3,Cc1cc(C)n2ncc(C(=O)Nc3ccc4c(c3)OCCO4)c2n1,16.3 µM (active)
4,Cc1ccc(NC(=O)c2cnn3c(C)cc(C)nc23)c(C)c1,20.6 µM (active)
5,Cc1cc(C)n2ncc(C(=O)Nc3ccc(S(C)(=O)=O)cc3)c2n1,inactive
6,Cc1cc(C)n2ncc(C(=O)Nc3ccc(Br)cc3)c2n1,16.3 µM (active)
7,COc1ccc(NC(=O)c2cnn3c(C)cc(C)nc23)cc1Cl,20.6 µM (active)
8,CC(=O)Nc1ccccc1NC(=O)c1cnn2c(C)cc(C)nc12,inactive
9,Cc1cc(C)n2ncc(C(=O)Nc3ccccc3)c2n1,7.3 µM (active)
10,Cc1cc(C)n2ncc(C(=O)Nc3ccncc3)c2n1,inactive
11,Cc1cc(C)n2ncc(C(=O)Nc3ccc4c(c3)CCC4)c2n1,10.3 µM (active)
12,C#Cc1ccc(NC(=O)c2cnn3c(C)cc(C)nc23)cc1,5.17 µM (active)
13,COc1ccc(NC(=O)c2cnn3c(C)cc(C)nc23)cc1F,13 µM (active)
14,Cc1cc(C)n2ncc(C(=O)Nc3ccc(C(F)(F)F)cc3)c2n1,6.51 µM (active)
15,Cc1ccc(NC(=O)c2cnn3c(C)cc(C)nc23)cc1,9.19 µM (active)
